Experimental data taken from PubChem BioAssay (NCI).
Compounds without any hit were thinned out: in the full panel of roughly 83,000, 20% have a hit.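 Step 1: grow cells in 96-well plates. Step 2: add test compound at a single concentration. Step 3: incubate 48 h. Step 4: record percent growth.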 Unmarked numbers belong to inactive results. Activity calls are given as the source filed them. Rule for the calls: active = growth percent below 10; inactive = the rest.

Legend:
Assay in all cases: NCI-60 one-dose screen, 48 h (100 = growth as untreated, 0 = no growth, -100 = all killed)
EKVX NSCLC = conditions: 10 µM unless noted
SN12C renal = conditions: 10 µM unless noted
UO-31 renal = conditions: 10 µM unless noted
TK-10 renal = conditions: 10 µM unless noted
ACHN renal = conditions: 10 µM unless noted
CAKI-1 renal = conditions: 10 µM unless noted
CCRF-CEM leukemia = conditions: 10 µM unless noted
MOLT-4 leukemia = conditions: 10 µM unless noted
SR leukemia = conditions: 10 µM unless noted
RPMI-8226 leukemia = conditions: 10 µM unless noted
OVCAR-8 ovarian = conditions: 10 µM unless noted
OVCAR-5 ovarian = conditions: 10 µM unless noted
OVCAR-4 ovarian = conditions: 10 µM
SK-OV-3 ovarian = conditions: 10 µM unless noted
IGROV1 ovarian = conditions: 10 µM unless noted
OVCAR-3 ovarian = conditions: 10 µM unless noted
HS 578T breast = conditions: 10 µM unless noted
NCI/ADR-RES ovarian = conditions: 10 µM unless noted
A498 renal = conditions: 10 µM unless noted

| SMILES | growth (EKVX NSCLC) | growth (SN12C renal) | growth (UO-31 renal) | growth (TK-10 renal) | growth (ACHN renal) | growth (CAKI-1 renal) | growth (CCRF-CEM leukemia) | growth (MOLT-4 leukemia) | growth (SR leukemia) | growth (RPMI-8226 leukemia) | growth (OVCAR-8 ovarian) | growth (OVCAR-5 ovarian) | growth (OVCAR-4 ovarian) | growth (SK-OV-3 ovarian) | growth (IGROV1 ovarian) | growth (OVCAR-3 ovarian) | growth (HS 578T breast) | growth (NCI/ADR-RES ovarian) | growth (A498 renal) |
| --- | --- | --- | --- | --- | --- | --- | --- | --- | --- | --- | --- | --- | --- | --- | --- | --- | --- | --- | --- |
| C#CCC(C(=O)OCC)C(=O)OCC | 95.1% | 109% | 85% | 98.7% | 102% | 93.6% | 104% | 100% | 99.9% | 102% | 105% | 94.9% | 128% | 99.5% | 117% | 103% | 104% | 105% |  |
| CSc1nc2sc3cc(Cl)c(Cl)cc3n2c(=N)c1C#N | 80.1% | 98.4% | 69.3% | 121% | 117% | 87.9% | 107% | 95.5% | 106% | 112% | 91.4% | 123% | 97.5% | 89.3% |  | 110% | 91.9% | 101% | 116% |
| CCN(CC)c1ccc2cc(C(Nc3ccc(Cl)cc3)c3nnnn3C(C)(C)C)c(=O)oc2c1 (centres undefined) | 81.4% | 89.6% | 71.8% | 85.7% | 92.4% | 73.1% | 93.5% | 63.5% | 101% | 88.4% | 89.9% | 90.2% |  | 105% | 93.6% | 94.4% | 89.4% | 97.7% |  |
| CC1(C)S[C@@H]2[C@H](NC(=O)[C@H](C(=O)O)c3cccs3)C(=O)N2[C@H]1C(=O)O | 93.1% | 104% | 85.6% | 103% | 95.2% | 93.2% | 105% | 125% | 102% | 117% | 98.7% | 100% |  | 105% | 109% | 111% |  | 102% | 118% |
| O=C(Nc1ccccc1)Nc1ccc(C(=O)/C=C/c2ccc(N3CCCC3)cc2)cc1 | 74.2% | 66.5% | 67.7% | 102% | 83.6% | 61.7% | 72.6% | 67.5% | 98.9% | 78.3% | 81.7% | 83.2% |  | 66.1% | 92.1% | 43% | 38.2% | 28.6% | 45.9% |
| COc1ccc(C(=O)/C=C/c2ccccn2)c(O)c1 | 94.2% | 77.8% | 53.1% | 92.4% | 45% | 61.3% | 10.4% | 74.2% | -1.93% (active) | 6.35% (active) | 92.6% | 96.3% | 92.1% | 98.6% | 46.8% |  | 87.5% | 94% | 91.3% |
| O=C(Nc1cccc(F)c1)c1cc(=O)[nH]c2cc(Br)ccc12 | 63% | 60% | 51.5% | 69.8% | 57% | 33.8% | 58.8% | 45.8% | 21.8% | 76.1% | 71.8% | 63.3% | 70.6% | 51.8% | 40.5% | 23.5% | 52.4% | 53.2% | 30.8% |
| Cc1cc(C)c(-c2cc(O)c(-c3c(C)cc(C)cc3C)cc2O)c(C)c1 | 53.9% | 65.5% | 62.1% | 56.3% | 38.3% | 40.4% | 18.5% | 47.9% | 19.9% | 42.3% | 49.4% | 50.7% | 58.9% | 4.25% (active) | 70.3% | -25.7% (active) | 11.9% | 57.9% | 5.72% (active) |
| COc1cc(-c2nc(SCCC(C)C)nc(Nc3ccc(S(N)(=O)=O)cc3)c2C#N)cc(OC)c1OC | 45.1% | 26.4% | 14.7% | 50% | 29.5% | 17.1% | 14.1% | 1.98% (active) | -18.5% (active) | -0.242% (active) | 29.9% | 53.9% | 19.8% | 76.5% | 40.5% | 32.5% | 40.5% | 37.6% | 43.5% |
| COc1ccccc1S(=O)Nc1ccccc1 (centres undefined) | 106% | 94.4% | 85.9% | 101% | 107% | 98.2% | 93.6% |  | 82.7% | 99.9% | 94.2% |  | 110% | 105% | 107% | 107% | 82% | 105% | 82.9% |
| CC[C@]1(O)CC2CN(CCc3c([nH]c4ccccc34)[C@@](C(=O)OC)(c3cc4c(cc3OC)N(C=O)[C@H]3[C@@](O)(C(=O)OC)[C@H](OC(C)=O)[C@]5(CC)C=CCN6CC[C@]43[C@@H]65)C2)C1 (some centres undefined) | 47.4% | 26.6% | 56.3% | 74.2% | 34.4% | 48.9% | 2.51% (active) | 21.6% | 13% | 18.7% | 13.2% | 32.2% | 43% | 4.03% (active) | 39.4% | -49.2% (active) |  | 11.3% | -17.9% (active) |
| Nc1nnc(CSc2nnc3n(Cc4ccccc4)c(=O)c4c5c(sc4n23)CCCC5)s1 | 93.2% | 91.9% | 84.6% | 113% | 94.9% | 10% | 69.1% | 71.1% | 84% | 65.4% | 98.7% | 103% | 98.8% | 42.7% |  | 92.3% | 106% | 94.4% | 103% |
| Cc1ccccc1-n1nnc(C(=O)Nc2nc3ccc(F)cc3s2)c1C | 64.9% | 68.6% | 58% | 71.4% | 64.7% | 49.6% | 66.5% | 43.7% | 55.9% | 45% | 73.2% | 82.2% |  |  | 75.7% | 57.9% | 73.6% | 60.7% | 31.4% |
| CC(C)=CC/C=C(/C)[C@H]1CC[C@]2(C)[C@@H]1CC[C@@H]1[C@@]3(C)CCCNC(C)(C)[C@@H]3CC[C@]12C | -71.2% [100 µM] (active) | -85.2% [100 µM] (active) | -82.1% [100 µM] (active) | -67% [100 µM] (active) | -77% [100 µM] (active) | -79.9% [100 µM] (active) | -15.7% [100 µM] (active) | -25.6% [100 µM] (active) | 15.2% [100 µM] | -40.1% [100 µM] (active) | -29.5% [100 µM] (active) | -85.9% [100 µM] (active) |  | -66.8% [100 µM] (active) | -74.1% [100 µM] (active) | -47.8% [100 µM] (active) | -50.2% [100 µM] (active) | -69.6% [100 µM] (active) | -88.6% [100 µM] (active) |
| O=C(NCCCCCCCNC(=O)OCc1ccc2c(Cl)cc(Cl)c(O)c2n1)OCc1ccc2c(Cl)cc(Cl)c(O)c2n1 | -45.8% (active) | -76.5% (active) | -100% (active) | -80.7% (active) | -99.9% (active) | -93.4% (active) | 4.67% (active) | -2.43% (active) | 6.26% (active) | -15.5% (active) | -8.93% (active) | -76.8% (active) | -71.9% (active) | 35% | -86.2% (active) | -87.2% (active) | -9.29% (active) | -29.5% (active) | -80.6% (active) |
| O=C(Nc1cc(-c2cccnc2)nc(NCCCN2CCOCC2)n1)c1cc(Br)cc(C(F)(F)F)c1 | 77.4% | 67.2% | 42% | 65.4% | 75.6% | 61.8% | 42.8% | 45.1% | 4.25% (active) | 30.2% | 58.6% | 81.4% | 62.2% | 92.3% | 63.1% | 79.9% | 54% | 56.6% | 53.7% |
